# From PubChem BioAssay (EPA / NIEHS)
# Inconclusive results are not listed. The source made the active and inactive calls. How the source made its calls: active means hit-call score of the fitted dose curve at least 0.9, where 1 is the maximum; inconclusive means response in the unintended direction; inactive means score below 0.9.
# Columns and labels:
# [1] = target: human Ephrin type-A Receptor 1 (EphA1), EPHA1 (gene 2041) (UniProt P21709); assay: NVS_ENZ_hEphA1: NovaScreen (NVS) Enzymatic Assay for human Ephrin type-A Receptor 1 (EphA1) (AID 2283158);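 further: activity is signal loss versus DMSO meaning EphA1 kinase inhibition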
# Summary of the method: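 Cell-free enzymatic assay with recombinant EphA1 and fluorescent substrate; product separated by electrophoretic mobility shift, fluorescence intensity read 1 hour after dosing. Loss of signal versus DMSO baseline; primary duplicate screen at 25 uM, actives followed to 50 uM top concentration.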
# [2] = target: human Phosphodiesterase 10 (PDE10), PDE10A (gene 10846) (UniProt Q9Y233); assay: NVS_ENZ_hPDE10: NovaScreen (NVS) Enzymatic Assay for human Phosphodiesterase 10 (PDE10) (AID 2283195)
# Summary of the method: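 Readout is fluorescence intensity following electrophoretic mobility-shift separation, 1 h after dosing of isolated PDE10A protein. Hits meeting a preset threshold at 25 uM went to concentration series (max 50 uM), analysed relative to DMSO.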
# [3] = target: human Matrix Metalloproteinase-9 (MMP9), MMP9 (gene 4318) (UniProt P14780); assay: NVS_ENZ_hMMP9: NovaScreen (NVS) Enzymatic Assay for human Matrix Metalloproteinase-9 (MMP9) (AID 2283190);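 further: cell-free recombinant MMP9 protease activity read by fluorescent substrate signal; active means inhibition seen as loss of fluorescence signal versus DMSO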
# Summary of the method: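 Inhibition was scored as loss of fluorescence signal against DMSO controls. The recombinant protease was exposed to chemicals for 1 hour before reading; initial testing used 25 uM in duplicate.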
# [4] = target: sheep Cyclooxygenase-1 (Cox1), PTGS1 (gene 443551) (UniProt P05979); assay: NVS_ENZ_oCOX1: NovaScreen (NVS) Enzymatic Assay for sheep Cyclooxygenase-1 (Cox1) (AID 2283239);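 further: actives reduce cyclooxygenase activity so potencies are for inhibitors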
# Summary of the method: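 Cell-free colorimetric assay of enzyme activity in a native extract of ovine seminal vesicles. Absorbance was read 0.66 hour after compound addition. Loss of signal relative to the DMSO negative control was scored, with actives from the 25 uM duplicate primary screen retested in concentration series.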
# [5] = target: human Beta-secretase (BACE), BACE1 (gene 23621) (UniProt P56817); assay: NVS_ENZ_hBACE: NovaScreen (NVS) Enzymatic Assay for human Beta-secretase (BACE) (AID 2283140);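 further: hits are inhibitors that reduce fluorescent substrate signal versus DMSO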
# Summary of the method: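 Enzyme activity of SF9-produced BACE1 is measured cell-free by fluorescence, 1 hour post dosing, normalised to DMSO. Screening used 25 uM in duplicate, with concentration-response follow-up for actives.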
# [6] = target: human Phosphoinositide 3-kinase alpha (PI3Ka), PIK3CA (gene 5290) (UniProt P42336); assay: NVS_ENZ_hPI3Ka: NovaScreen (NVS) Enzymatic Assay for human Phosphoinositide 3-kinase alpha (PI3Ka) (AID 2283196)
# Summary of the method: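 Chemicals were first screened at 25 uM in duplicate, then hits were run as concentration series up to 50 uM. Enzyme activity was measured by fluorescence after mobility-shift separation, with loss of signal relative to DMSO taken as activity.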
# [7] = target: human Esterase Plasma (ES), BCHE (gene 590) (UniProt P06276); assay: NVS_ENZ_hES: NovaScreen (NVS) Enzymatic Assay for human Esterase Plasma (ES) (AID 2283157)
# Summary of the method: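 Screening ran at 25 uM in duplicate, followed by singleton concentration series reaching 50 uM for actives. Human plasma protein, colorimetric detection, 0.25 h exposure, DMSO negative control.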
# [8] = target: D(1A) dopamine receptor (Homo sapiens) (UniProt P21728); assay: NVS_GPCR_hDRD1: NovaScreen (NVS) G Protein-Coupled Receptor Assay for human Dopamine Receptor D1 (DRD1) (AID 2283269)
# Summary of the method: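 HEK293-derived receptor preparation; radioligand competitive displacement; 1 h; filtration + scintillation counting. DMSO = negative control/baseline. Primary: 25 uM, duplicate; secondary: concentration–response for actives.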
# [9] = target: human Vascular Endothelial Growth Factor Receptor 1 (VEGFR1), FLT1 (gene 2321) (UniProt P17948); assay: NVS_ENZ_hVEGFR1: NovaScreen (NVS) Enzymatic Assay for human Vascular Endothelial Growth Factor Receptor 1 (VEGFR1) (AID 2283226)
# Summary of the method: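 Kinase activity of recombinant human VEGFR1 was read by fluorescence after electrophoretic separation of product from substrate, 1 h post-dosing; initial duplicate single-point testing at 25 uM, followed by concentration-series follow-up, with DMSO as baseline.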
# [10] = target: human Adenosine A1 Receptor (AdoRA1), ADORA1 (gene 134) (UniProt P30542); assay: NVS_GPCR_hAdoRA1: NovaScreen (NVS) G Protein-Coupled Receptor Assay for human Adenosine A1 Receptor (AdoRA1) (AID 2283254)
# Summary of the method: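 Hum. cortical membranes + radioligand, cmpd 1 h; filtration, scintillation count. Readout = decrease vs DMSO. Primary 25 uM dup; hits → conc. series.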
# [11] = target: human Opioid Receptor Mu (Opiate Mu), OPRM1 (gene 4988) (UniProt P35372); assay: NVS_GPCR_hOpiate_mu: NovaScreen (NVS) G Protein-Coupled Receptor Assay for human Opioid Receptor Mu (Opiate Mu) (AID 2283290);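 further: hits lower bound tracer signal versus DMSO meaning displacement of the ligand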
# Summary of the method: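 CHO-derived receptor protein, cell-free; radioligand displacement, filtration + scintillation counting, read at 2.5 h. DMSO = negative control/baseline. Primary: 25 uM single conc, duplicate; secondary: concentration series.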
# [12] = target: guinea pig Opioid, Kappa 1 Receptor (OpiateK), OPRK1 (gene 100135587) (UniProt P41144); assay: NVS_GPCR_gOpiateK: NovaScreen (NVS) G Protein-Coupled Receptor Assay for guinea pig Opioid, Kappa 1 Receptor (OpiateK) (AID 2283252);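 further: radioligand displacement from kappa opioid receptor in guinea pig cerebellar membranes; active means reduced radioligand binding relative to DMSO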
# Summary of the method: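 Radioligand competition binding using guinea pig cerebellum membrane fraction; 2 h exposure; filter radiodetection. Single concentration 25 uM (duplicate), follow-up concentration-response for actives.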
# [13] = target: human Dual Specificity Protein Phosphatase 3 (DUSP3), DUSP3 (gene 1845) (UniProt P51452); assay: NVS_ENZ_hDUSP3: NovaScreen (NVS) Enzymatic Assay for human Dual Specificity Protein Phosphatase 3 (DUSP3) (AID 2283152);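 further: phosphatase activity of recombinant human DUSP3 on a fluorogenic substrate without cells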
# Summary of the method: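 Cell-free fluorescence-intensity enzyme activity assay with recombinant protein and substrate; loss of signal fitted relative to DMSO baseline. Primary screen in duplicate at 25 uM, actives then run in concentration series; measured 0 h after dosing.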
# [14] = target: human Neurokinin, NK2 Receptor, TACR2 (gene 6865) (UniProt P21452); assay: NVS_GPCR_hNK2: NovaScreen (NVS) G Protein-Coupled Receptor Assay for human Neurokinin, NK2 Receptor (AID 2283278);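 further: actives reduce bound radioligand signal relative to DMSO baseline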
# Summary of the method: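 Filter-based scintillation counting measured radioligand bound to receptor extracted from CHO cells, 4 hours after compound addition. Chemicals screened first at 25 uM in duplicate, with actives retested in concentration series relative to DMSO.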
# [15] = target: human Protein Tyrosine Phosphatase Non-receptor Type 6 (PTPN6), PTPN6 (gene 5777) (UniProt P29350); assay: NVS_ENZ_hPTPN6: NovaScreen (NVS) Enzymatic Assay for human Protein Tyrosine Phosphatase Non-receptor Type 6 (PTPN6) (AID 2283210)
# Summary of the method: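 Recombinant human PTPN6 from SF9 cells, enzyme activity followed by fluorescence after mobility-shift separation of substrate and product at 1.33 h. Chemicals first tested at a single 25 uM in duplicate, then confirmed across concentration series; loss of signal relative to DMSO.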
# human Phosphoinositide 3-kinase alpha (PI3Ka), PIK3CA (gene 5290), sequence (P42336 whole entry, looked up): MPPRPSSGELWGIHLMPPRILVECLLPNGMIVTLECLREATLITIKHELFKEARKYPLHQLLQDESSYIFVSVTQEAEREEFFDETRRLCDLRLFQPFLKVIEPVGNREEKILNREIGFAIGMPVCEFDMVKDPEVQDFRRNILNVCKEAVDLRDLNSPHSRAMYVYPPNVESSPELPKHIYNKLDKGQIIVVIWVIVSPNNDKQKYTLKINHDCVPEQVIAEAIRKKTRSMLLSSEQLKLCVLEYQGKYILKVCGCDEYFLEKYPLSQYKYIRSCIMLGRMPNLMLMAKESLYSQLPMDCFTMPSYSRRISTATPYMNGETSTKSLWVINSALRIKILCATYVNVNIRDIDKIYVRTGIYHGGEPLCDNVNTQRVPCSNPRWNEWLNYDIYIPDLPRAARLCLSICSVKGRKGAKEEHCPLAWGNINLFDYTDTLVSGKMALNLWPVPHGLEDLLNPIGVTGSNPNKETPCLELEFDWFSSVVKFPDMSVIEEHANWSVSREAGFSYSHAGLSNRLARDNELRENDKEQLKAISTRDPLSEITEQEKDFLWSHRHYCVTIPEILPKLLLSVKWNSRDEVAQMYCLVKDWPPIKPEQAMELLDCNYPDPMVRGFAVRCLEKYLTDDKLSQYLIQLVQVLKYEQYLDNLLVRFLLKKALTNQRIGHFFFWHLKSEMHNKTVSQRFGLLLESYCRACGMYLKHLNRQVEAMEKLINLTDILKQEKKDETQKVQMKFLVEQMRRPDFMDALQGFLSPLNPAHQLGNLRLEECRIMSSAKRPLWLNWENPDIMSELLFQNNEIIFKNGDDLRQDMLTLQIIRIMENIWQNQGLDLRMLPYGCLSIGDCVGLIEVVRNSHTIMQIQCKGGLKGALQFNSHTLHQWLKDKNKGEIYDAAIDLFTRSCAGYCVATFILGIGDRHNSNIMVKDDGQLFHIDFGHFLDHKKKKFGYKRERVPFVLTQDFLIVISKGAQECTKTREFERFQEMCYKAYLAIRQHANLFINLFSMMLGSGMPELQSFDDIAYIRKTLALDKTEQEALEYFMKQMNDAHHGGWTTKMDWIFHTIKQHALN
# human Phosphodiesterase 10 (PDE10), PDE10A (gene 10846), sequence (Q9Y233 whole entry, looked up): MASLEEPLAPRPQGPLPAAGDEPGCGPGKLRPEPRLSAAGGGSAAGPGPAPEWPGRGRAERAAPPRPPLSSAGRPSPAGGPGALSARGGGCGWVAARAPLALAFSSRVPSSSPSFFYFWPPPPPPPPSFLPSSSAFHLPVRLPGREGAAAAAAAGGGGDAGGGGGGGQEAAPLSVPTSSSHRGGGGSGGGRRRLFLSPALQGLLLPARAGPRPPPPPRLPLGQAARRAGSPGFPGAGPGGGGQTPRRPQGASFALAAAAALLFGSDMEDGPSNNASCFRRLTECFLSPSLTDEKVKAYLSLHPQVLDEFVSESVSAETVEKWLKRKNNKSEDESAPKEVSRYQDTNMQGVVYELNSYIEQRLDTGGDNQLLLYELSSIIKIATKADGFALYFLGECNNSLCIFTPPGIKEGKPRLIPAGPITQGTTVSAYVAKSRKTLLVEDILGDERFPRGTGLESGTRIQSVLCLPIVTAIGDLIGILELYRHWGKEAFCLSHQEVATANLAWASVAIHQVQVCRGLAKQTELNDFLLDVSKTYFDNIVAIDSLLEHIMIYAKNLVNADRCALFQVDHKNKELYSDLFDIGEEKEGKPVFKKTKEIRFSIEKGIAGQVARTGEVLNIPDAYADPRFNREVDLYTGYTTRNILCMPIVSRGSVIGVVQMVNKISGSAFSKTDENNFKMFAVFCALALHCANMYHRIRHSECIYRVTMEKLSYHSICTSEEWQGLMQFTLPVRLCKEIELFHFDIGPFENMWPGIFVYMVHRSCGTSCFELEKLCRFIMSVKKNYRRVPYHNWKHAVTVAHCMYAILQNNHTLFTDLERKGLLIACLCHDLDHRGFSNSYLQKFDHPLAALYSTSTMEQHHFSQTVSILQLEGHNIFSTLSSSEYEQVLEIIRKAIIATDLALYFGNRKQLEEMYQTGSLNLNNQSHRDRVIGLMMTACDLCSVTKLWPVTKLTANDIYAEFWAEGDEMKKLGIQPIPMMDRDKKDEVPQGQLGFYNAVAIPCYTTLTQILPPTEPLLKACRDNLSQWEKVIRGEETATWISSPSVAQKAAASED
# human Ephrin type-A Receptor 1 (EphA1), EPHA1 (gene 2041), sequence (P21709 whole entry, looked up): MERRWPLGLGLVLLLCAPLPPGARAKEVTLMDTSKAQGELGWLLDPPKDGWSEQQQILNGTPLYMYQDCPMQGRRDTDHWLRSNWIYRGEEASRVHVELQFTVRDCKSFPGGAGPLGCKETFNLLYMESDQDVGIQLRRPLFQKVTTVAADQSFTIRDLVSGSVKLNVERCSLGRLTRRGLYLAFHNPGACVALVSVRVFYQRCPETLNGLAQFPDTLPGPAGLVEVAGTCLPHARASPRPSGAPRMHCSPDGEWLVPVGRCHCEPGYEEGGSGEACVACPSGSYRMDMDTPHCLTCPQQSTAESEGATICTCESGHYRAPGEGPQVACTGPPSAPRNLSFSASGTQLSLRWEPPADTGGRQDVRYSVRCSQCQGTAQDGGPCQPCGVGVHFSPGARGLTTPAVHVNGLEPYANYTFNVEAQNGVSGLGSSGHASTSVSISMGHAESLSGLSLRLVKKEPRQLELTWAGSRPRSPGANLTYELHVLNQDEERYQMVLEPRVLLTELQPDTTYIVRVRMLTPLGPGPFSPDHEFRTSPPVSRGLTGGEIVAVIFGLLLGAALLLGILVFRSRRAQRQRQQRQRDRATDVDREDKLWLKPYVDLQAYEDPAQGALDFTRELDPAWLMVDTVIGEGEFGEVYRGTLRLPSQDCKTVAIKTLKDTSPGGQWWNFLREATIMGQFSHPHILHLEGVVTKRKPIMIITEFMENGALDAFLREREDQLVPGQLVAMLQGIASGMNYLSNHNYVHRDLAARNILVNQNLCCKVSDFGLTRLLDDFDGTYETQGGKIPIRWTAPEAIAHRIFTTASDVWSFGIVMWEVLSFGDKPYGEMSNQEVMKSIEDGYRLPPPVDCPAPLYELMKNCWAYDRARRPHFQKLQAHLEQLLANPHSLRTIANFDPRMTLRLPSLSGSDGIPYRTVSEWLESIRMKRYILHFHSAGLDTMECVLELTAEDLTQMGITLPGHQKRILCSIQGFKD
# sheep Cyclooxygenase-1 (Cox1), PTGS1 (gene 443551), sequence (P05979 whole entry, looked up): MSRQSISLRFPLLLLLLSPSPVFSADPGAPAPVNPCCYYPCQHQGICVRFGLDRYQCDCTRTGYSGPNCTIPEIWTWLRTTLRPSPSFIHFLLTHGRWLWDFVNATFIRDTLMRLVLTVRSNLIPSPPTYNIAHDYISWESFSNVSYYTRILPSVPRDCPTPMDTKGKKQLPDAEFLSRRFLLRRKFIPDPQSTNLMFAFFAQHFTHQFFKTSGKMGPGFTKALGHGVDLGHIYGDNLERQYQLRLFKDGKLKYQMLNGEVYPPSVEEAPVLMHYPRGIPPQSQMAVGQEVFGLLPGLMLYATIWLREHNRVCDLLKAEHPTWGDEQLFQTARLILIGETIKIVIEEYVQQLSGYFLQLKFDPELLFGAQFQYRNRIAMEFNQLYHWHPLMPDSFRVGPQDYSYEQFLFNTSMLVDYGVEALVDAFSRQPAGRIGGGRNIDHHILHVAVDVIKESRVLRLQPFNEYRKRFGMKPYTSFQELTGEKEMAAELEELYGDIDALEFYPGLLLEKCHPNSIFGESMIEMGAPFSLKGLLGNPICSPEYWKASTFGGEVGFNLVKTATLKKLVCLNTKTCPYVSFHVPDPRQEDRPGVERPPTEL
# human Matrix Metalloproteinase-9 (MMP9), MMP9 (gene 4318), sequence (P14780 whole entry, looked up): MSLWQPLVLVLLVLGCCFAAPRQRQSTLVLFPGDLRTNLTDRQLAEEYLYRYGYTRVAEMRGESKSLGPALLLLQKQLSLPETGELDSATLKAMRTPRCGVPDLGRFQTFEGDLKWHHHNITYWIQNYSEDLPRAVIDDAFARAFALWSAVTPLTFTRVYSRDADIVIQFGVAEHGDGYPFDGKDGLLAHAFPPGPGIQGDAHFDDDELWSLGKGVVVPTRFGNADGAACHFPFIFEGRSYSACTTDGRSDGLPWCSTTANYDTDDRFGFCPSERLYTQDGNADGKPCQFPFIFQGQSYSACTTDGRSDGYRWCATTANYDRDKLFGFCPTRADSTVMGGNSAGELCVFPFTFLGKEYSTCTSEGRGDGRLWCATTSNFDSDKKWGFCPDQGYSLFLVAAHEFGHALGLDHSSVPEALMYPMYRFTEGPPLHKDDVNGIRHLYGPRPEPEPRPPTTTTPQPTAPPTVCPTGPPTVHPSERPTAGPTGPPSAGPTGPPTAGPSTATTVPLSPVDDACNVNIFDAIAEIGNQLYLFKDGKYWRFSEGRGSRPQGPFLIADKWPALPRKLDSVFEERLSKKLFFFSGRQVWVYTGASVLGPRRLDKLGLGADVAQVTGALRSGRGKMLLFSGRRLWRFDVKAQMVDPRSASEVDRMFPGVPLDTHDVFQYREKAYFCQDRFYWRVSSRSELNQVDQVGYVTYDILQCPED
# human Adenosine A1 Receptor (AdoRA1), ADORA1 (gene 134), sequence (P30542 whole entry, looked up): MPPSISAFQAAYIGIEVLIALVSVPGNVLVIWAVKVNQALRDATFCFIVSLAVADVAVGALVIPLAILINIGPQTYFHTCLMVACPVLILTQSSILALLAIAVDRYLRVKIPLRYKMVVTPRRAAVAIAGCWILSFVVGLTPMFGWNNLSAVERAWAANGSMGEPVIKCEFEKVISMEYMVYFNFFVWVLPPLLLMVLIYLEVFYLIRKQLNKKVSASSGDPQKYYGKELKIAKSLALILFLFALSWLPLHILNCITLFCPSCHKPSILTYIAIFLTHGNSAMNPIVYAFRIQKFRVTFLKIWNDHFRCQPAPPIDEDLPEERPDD
# human Dual Specificity Protein Phosphatase 3 (DUSP3), DUSP3 (gene 1845), sequence (P51452 whole entry, looked up): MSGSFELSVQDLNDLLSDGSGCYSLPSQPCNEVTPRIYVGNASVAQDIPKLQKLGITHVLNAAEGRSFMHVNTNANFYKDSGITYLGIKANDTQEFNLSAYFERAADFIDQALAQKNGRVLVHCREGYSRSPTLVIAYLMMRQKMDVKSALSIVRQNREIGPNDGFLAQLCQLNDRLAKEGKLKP
structure (smiles),measurement,setting,value
Cc1ccc2ccccc2n1,outcome,[1],inactive
same,AC50,[2],9.74 µM (active)
CCCCCCCCC,AC50,[3],25 µM (active)
same,outcome,[4],inactive
COC(=O)c1ccc(C)cc1,outcome,[5],inactive
same,outcome,[6],inactive
same,outcome,[4],inactive
CCn1c2ccccc2c2cc(N)ccc21,AC50,[7],27.1 µM (active)
same,AC50,[1],19.3 µM (active)
same,AC50,[6],9.32 µM (active)
same,AC50,[4],3.25 µM (active)
same,AC50,[8],38.5 µM (active)
CC1CCC2CC1C2(C)C (stereo not drawn),AC50,[1],21.3 µM (active)
same,outcome,[2],inactive
same,AC50,[6],1.82 µM (active)
CCCCO,outcome,[1],inactive
CC1(C)[C@H]2CC[C@]1(C)[C@H](O)C2,outcome,[1],inactive
COc1cc2ncnc(Nc3cccc(Cl)c3)c2cc1OC,outcome,[1],inactive
same,AC50,[2],2.52 µM (active)
same,AC50,[9],1.27 µM (active)
same,AC50,[10],9.94 µM (active)
same,AC50,[11],4.36 µM (active)
CC1CCC(C(C)CS)CC1S (stereo not drawn),AC50,[3],0.997 µM (active)
same,AC50,[4],25 µM (active)
OCC(CO)(CO)COCC(CO)(CO)CO,outcome,[1],inactive
same,AC50,[2],23.1 µM (active)
CC(=O)OCc1ccc2c(c1)OCO2,AC50,[1],8.23 µM (active)
same,outcome,[2],inactive
same,outcome,[4],inactive
CC(CCO)CCCC(C)(C)O (stereo not drawn),outcome,[1],inactive
CC(=O)O[C@]1(C(C)=O)CC[C@H]2[C@@H]3C[C@H](C)C4=CC(=O)CC[C@]4(C)[C@H]3CC[C@@]21C,outcome,[3],inactive
CC1COc2ccccc2N1C(=O)C(Cl)Cl (stereo not drawn),outcome,[1],inactive
same,outcome,[12],inactive
S=C(S)NCCNC(=S)S,AC50,[13],0.161 µM (active)
same,AC50,[14],3.54 µM (active)
Clc1ccc(Cl)c(Cl)c1Cl,AC50,[3],6.22 µM (active)
CNC[C@H](O)c1cccc(O)c1,AC50,[3],10.6 µM (active)
CC(=O)/C=C/C1=C(C)CCCC1(C)C,outcome,[6],inactive
CCCCC(CC)COCCC#N (stereo not drawn),outcome,[6],inactive
O=C(O)c1ccc([N+](=O)[O-])cc1,outcome,[15],inactive
c1ccc2c(c1)c1cccc3ccc4cccc2c4c31,outcome,[9],inactive
O=P(c1ccccc1)(c1ccccc1)c1ccccc1,AC50,[12],11.4 µM (active)
Cc1c(Cl)c(=O)oc2cc(O)ccc12,outcome,[10],inactive
